PubChem BioAssay AID1159580 (chemical genetic matrix, 2015)
Several values for one entry are separate records, joined by “and”; a condition that tells them apart may be missing. Identical values can stand only once. In all, about 5,500 compounds went through this assay and about 2,000 (36%) were called active. Roughly 18% stayed inconclusive and do not appear here. Rule as the data show it: active = normalized growth mostly below about 0.91 (no sharp cut-off); inconclusive = no clear call, values can overlap the other calls; inactive = mostly above about 0.92. This is one part of the list.

Assay: chemical genetic growth profiling, strain panel (AID 1159580);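 also: tested at 20 µM; growth read once vehicle control cultures reached saturation at 30 °C; 1 = growth at the plate median or of vehicle wells; lower values mean less growth of the strain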
Conditions: S. cerevisiae deletion strains, growth OD

Measured: normalized growth

CC(C)NNC(=O)c1ccncc1
inactive: locus YAL013W, strain DEP1, hits give low values 1.01 | locus YAL021C, strain ccr4, hits give low values 1.02 | locus YAL026C, strain drs2, hits give low values 1.03 | locus YAL030W, strain snc1, hits give low values 0.997 | locus YAL040C, strain CLN3, hits give low values 0.985 | locus YBL061C, strain skt5, hits give low values 1.01 | locus YBR009C, strain hhf1, hits give low values 1.01 | locus YBR021W, strain FUR4, hits give low values 1 | locus YBR023C, strain chs3, hits give low values 1.01 | locus YBR171W, strain sec66, hits give low values 1.01 | locus YBR229C, strain ROT2, hits give low values 1 | locus YBR231C, strain swc5, hits give low values 1.03 | locus YBR279W, strain paf1, hits give low values 1.01 | locus YCL011C, strain gbp2, hits give low values 1.02 | locus YCL016C, strain dcc1, hits give low values 1.01 | locus YCL029C, strain bik1, hits give low values 1.02 | locus YCL061C, strain MRC1 (second series), hits give low values 0.986 | locus YCL069W, strain vba3, hits give low values 1.02 | locus YCR088W, strain abp1, hits give low values 1.02 | locus YDL005C, strain med2, hits give low values 1 | locus YDL035C, strain GPR1, hits give low values 1.01 | locus YDL040C, strain nat1, hits give low values 1 | locus YDL074C, strain BRE1, hits give low values 1.02 | locus YDL101C, strain DUN1, hits give low values 1 | locus YDL134C, strain PPH21, hits give low values 1.01 | locus YDL185W, strain tfp1, hits give low values 1.01 | locus YDL192W, strain arf1, hits give low values 1.02 | locus YDR001C, strain nth1, hits give low values 1 | locus YDR069C, strain doa4, hits give low values 1 | locus YDR101C, strain arx1, hits give low values 1.01 | locus YDR137W, strain rgp1, hits give low values 1.01 | locus YDR150W, strain NUM1, hits give low values 0.994 and 0.996 | locus YDR159W, strain sac3, hits give low values 0.978 | locus YDR162C, strain NBP2, hits give low values 1.01 | locus YDR195W, strain ref2 0.961 | locus YDR297W, strain sur2, hits give low values 1 | locus YDR318W, strain mcm21, hits give low values 1.02 | locus YDR334W, strain swr1, hits give low values 1.03 | locus YDR335W, strain msn5, hits give low values 1.01 | locus YDR363W, strain ESC2, hits give low values 1.02 | locus YDR388W, hits give low values 1.01 | locus YDR392W, strain spt3, hits give low values 1.03 | locus YDR502C, strain sam2, hits give low values 1.01 | locus YEL003W, strain gim4, hits give low values 1 | locus YEL037C, strain rad23, hits give low values 1.02 | locus YEL061C, strain CIN8 (second series), hits give low values 1.01 | locus YEL061C, strain CIN8, hits give low values 1 | locus YER002W, strain NOP16, hits give low values 1.01 | locus YER015W, strain faa2, hits give low values 1.02 | locus YER016W, strain bim1, hits give low values 1.01 | locus YER110C, hits give low values 1.02 | locus YER111C, strain swi4, hits give low values 0.999 | locus YER155C, strain BEM2 (second series), hits give low values 1.04 | locus YER155C, strain BEM2, hits give low values 1 | locus YER167W, strain BCK2, hits give low values 1.01 | locus YFR010W, strain ubp6, hits give low values 1.02 | locus YGL078C, strain dbp3, hits give low values 1.02 | locus YGL086W, strain mad1, hits give low values 1.01 | locus YGL167C, strain pmr1, hits give low values 0.996 | locus YGL173C, strain kem1, hits give low values 1.03 | locus YGL227W, strain vid30, hits give low values 0.998 | locus YGL240W, strain doc1, hits give low values 1.01 | locus YGL248W, strain PDE1, hits give low values 0.996 | locus YGL253W, strain hxk2, hits give low values 1.03 | locus YGR078C, strain PAC10, hits give low values 1.01 | locus YGR135W, strain pre9, hits give low values 1.01 | locus YGR229C, strain SMI1, hits give low values 1 and 0.992 | locus YGR252W, strain gcn5, hits give low values 1.05 | locus YHR013C, strain ard1, hits give low values 1.02 | locus YHR027C, strain rpn1, hits give low values 1.01 | locus YHR030C, strain SLT2, hits give low values 1 | locus YHR079C, strain IRE1 (second series), hits give low values 1.02 | locus YHR094C, strain hxt1, hits give low values 1.01 | locus YHR129C, strain ARP1, hits give low values 1 | locus YHR142W, strain chs7, hits give low values 1.03 | locus YHR200W, strain rpn10, hits give low values 1.02 | locus YIL066C, strain RNR3, hits give low values 1.02 | locus YIL073C, strain SPO22, hits give low values 1.04 | locus YIL125W, strain kgd1, hits give low values 1.01 | locus YIR030C, strain dcg1, hits give low values 1.02 | locus YJL092W, strain hpr5, hits give low values 1.01 | locus YJL095W, strain BCK1 (second series), hits give low values 1.02 | locus YJL095W, strain BCK1, hits give low values 1.02 | locus YJL115W, strain asf1, hits give low values 0.988 | locus YJL129C, strain trk1, hits give low values 0.998 | locus YJL134W, strain LCB3, hits give low values 1.01 | locus YJL154C, strain vps35, hits give low values 1.01 | locus YJL164C, strain tpk1, hits give low values 1.01 | locus YJL166W, strain qcr8, hits give low values 1.01 | locus YJL168C, strain set2, hits give low values 1.02 | locus YJL187C, strain SWE1 (second series), hits give low values 1.01 | locus YJL187C, strain SWE1, hits give low values 1.01
